# Results from article PMC4552634, “A New Set of Chemical Starting Points with Plasmodium falciparum Transmission-Blocking Potential for Antimalarial Drug Discovery” (PLoS ONE, 2015).
# Among all 13,000 compounds or so, about 3,200 (25%) showed an effect of 50% or more. The list shows a part of the results.
# System: P. falciparum stage V gametocytes
# Parameters: BacTiter-Glo ATP luminescence viability of purified stage V gametocytes in 384-well plates, per cent inhibition versus DMSO
# Conditions: 48 h, 5 µM; inhibitor
row,SMILES,% Inhibition [%]
1,O=C(Cn1c(CCc2cccc(F)c2F)nc(=O)c2cccnc21)N(Cc1ccc(-c2ccc(C(F)(F)F)cc2)cc1)C1CCN(C2CCSCC2)CC1 [TCMDC-136559],46.52
2,O=C(NC1CCC(CCN2CCc3ccc(-c4cnccn4)cc3CC2)CC1)c1cccc(-n2cccn2)c1 (stereo not shown) [TCMDC-140329],67.17
3,Cc1cccc2nc(-c3ccc(-c4ccc(NC(=O)Nc5ccc(Cl)cc5)cc4)s3)[nH]c12 [TCMDC-133176],-22.37
4,Cc1cc(NN=Cc2ccccc2F)c2cc(C(F)(F)F)ccc2n1 [TCMDC-142027],-61.45
5,CC(CN1CCN(C)CC1)C(=O)Nc1ccc(-c2cccc(-c3nc4ccc(C(F)(F)F)cc4[nH]3)c2)cc1 (stereo not shown) [TCMDC-137149],40.39
6,COc1ccc(C)c(Nc2ccnc(Nc3ccc(-c4cnc[nH]4)cc3)n2)c1 [TCMDC-138695],-34.59
7,CCOc1c(CNCCCNc2cc(=O)c3ccccc3[nH]2)cc(I)cc1C(C)(C)C [TCMDC-140132],-43.73
8,O=C(Nc1ccc(-c2cccc(CN3CCC(O)CC3)c2)cc1)c1cccc(Cl)c1 [TCMDC-132665],-3.105
9,Cc1cc(NC(=O)NCCN2CCC(NS(=O)(=O)c3cccc(Br)c3)C2)c2ccccc2n1 (stereo not drawn) [TCMDC-136138],15.89
10,CCCc1cc(NC2CCN(C)CC2)nc(Nc2ccc(C)cc2)n1 [TCMDC-134003],32.47
11,Cc1csc(-c2nc(NCCc3c(C)noc3C)ncc2-c2ccsc2)n1 [TCMDC-125354],34.89
12,Cc1cccc2nc(-c3ccc(-c4ccc(CN5CCN(c6cnccn6)CC5)cc4)s3)[nH]c12.O=C(O)C(F)(F)F [TCMDC-133900],28.24
13,c1cc(CNC2CCN(CC3CCCCC3)CC2)cc(-n2ccnc2)c1 [TCMDC-141657],70.67
14,CN(C)CCOc1ccc2c(c1)CN(C)CC2c1ccccc1 (stereo not drawn) [TCMDC-131410],7.627
15,CN(C)c1ccc(C2(c3ccccc3)N=C(N)N(CCCc3ccccc3)C2=O)cc1 (stereo not shown) [TCMDC-136715],-12.92
16,CC(C)(C)c1ccc(NC(=O)c2cccc(CN3CCCN(Cc4ccc(F)cc4)CC3)c2)cc1 [TCMDC-135985],-30.03
17,Cn1nccc1C(=O)NCCNCc1cccc(-c2ccc(-c3nc4cc(C(F)(F)F)ccc4[nH]3)cc2)c1.O=C(O)C(F)(F)F [TCMDC-133014],-13.72
18,COc1ccc(NC(=O)N2CCCN(CCCCCNC(=O)/C=C/c3ccc(Cl)cc3)CC2)cc1Cl [TCMDC-136103],-49.97
19,Cc1cc(N[C@@H](Cc2ccccc2)C(=O)NCc2cccc(F)c2)nc(NCCc2ccc(F)cc2)n1 [TCMDC-134785],98.48
20,Cc1cc(Cl)c(S(=O)(=O)NC2CCCC2)cc1OCC(=O)NC1CCCCC1 [TCMDC-124353],26.39
21,COc1ccc(C(C)Nc2nc(N)c3cc(OC)c(OC)cc3n2)cc1.Cl (stereo not shown) [TCMDC-131891],10.29
22,CN(C)CCOc1ccc(/C(=C(/CCCn2ccnc2)c2ccccc2)c2ccc(O)cc2)cc1 [TCMDC-138900],-20.55
23,O=C(NCCc1ccccc1)N(Cc1cccc(-c2ccc(CNC3CCCC3)cc2)c1)C1CCN(Cc2ccccc2)CC1 [TCMDC-140618],99.39
24,C#CC(C)(CO)N1CCCC1 (stereo not drawn) [TCMDC-131372],-4.555
25,O=C(Nc1cccc(Cl)c1)N[C@H]1CCN(Cc2ccc(OCCCN3CCCCC3)cc2)C1 [TCMDC-141788],103.5

row,SMILES,% Inhibition [%]
1,COc1ccc2nc3cc(Cl)ccc3c(N)c2c1.Cl [TCMDC-125835],124.4
2,Nc1ccc2[nH]cc(C3CCN(CC4CCC(NC(=O)/C=C/c5ccc(Cl)c(Cl)c5)CC4)CC3)c2n1 (stereo not shown) [TCMDC-140064],97.26
3,O=C(Nc1ccc(Cl)cc1)Nc1ccc2nonc2c1 [TCMDC-124586],-84.09
4,N#Cc1ccc(N2CCN(Cc3cccc(-c4cccc(-c5nc6cc(C(F)(F)F)ccc6[nH]5)c4)c3)CC2)nc1.O=C(O)C(F)(F)F [TCMDC-133117],-5.62
5,OC1CCC(Nc2ccc3ncc(-c4ccc(Cl)cc4)n3n2)CC1 (stereo not drawn) [TCMDC-136693],13.04
6,Cc1noc(-c2ccc3c(c2)CCN(CCC2CCC(NC(=O)/C=C/c4cccc(Cl)c4)CC2)CC3)n1 (stereo not drawn) [TCMDC-139877],-87.8
7,CN(C)CCOc1ccc(-c2cc(-c3ccc(Cl)c(O)c3)c(-c3ccncc3)[nH]2)cc1 [TCMDC-141255],-84.18
8,COc1ccc(CC2(c3ccc(F)cc3)N=C(N)N(CCCc3ccc4c(c3)OCO4)C2=O)cc1 (stereo not shown) [TCMDC-136540],-15.69
9,CCc1c(CCNC/C=C/C=C/CNCCc2ccc(OC)c(OC)c2CC)ccc(OC)c1OC [TCMDC-132061],102.8
10,CCC(CC)OC(=O)C(C)c1cccc(C(=O)c2ccccc2)c1 (stereo not shown) [TCMDC-138666],-7.418
11,CCCCCC(=O)NCC(NCCCNc1cc(=O)c2ccccc2[nH]1)c1cc(Br)cc(Br)c1 (stereo not shown) [TCMDC-140316],24.17
12,COc1cc(F)c2ncc(Cl)c([C@H](O)CN3CCC(NCc4ccc5c(n4)NC(=O)CO5)CC3)c2c1 [TCMDC-135487],8.334
13,CCn1c(-c2nonc2N)nc2c(-c3cccc(NC(=O)Nc4cccc(C#N)c4)c3)ncc(OCCCN)c21 [TCMDC-136195],98.06
14,CN(C)Cc1cccc(-c2ccc(NC(=O)c3ccc4c(=O)n(Cc5ccoc5)cnc4c3)cc2)c1 [TCMDC-132369],14.65
15,Cc1cc(C)c2cc(CNCCCNc3nc4ccccc4[nH]3)[nH]c2c1 [TCMDC-140069],42.15
16,CCN(CC(C)O)C(=O)c1ccc(-c2ccc(-c3nc4cccc(C)c4[nH]3)cc2)cc1 (stereo not shown) [TCMDC-132503],-12.34
17,CN(C)CCN(C)Cc1ccc(-c2cccc(NC(=O)c3ccc(Cl)cc3)c2)cc1 [TCMDC-132631],0.8563
18,Fc1cccc(COc2ccc(Nc3ncnc4cc(/C=C/[C@@H]5CCCN5)sc34)cc2Cl)c1 [TCMDC-134401],10.77
19,COc1ccc(CNCc2ccc(-c3cccc(-c4nc5ccc(F)cc5[nH]4)c3)cc2)cc1 [TCMDC-132721],-29.84
20,O=C(O)/C=C/c1cccc(F)c1F [TCMDC-124298],-5.397
21,Nc1nc(N)c2cc(N(Cc3ccccc3)Cc3ccccc3)ccc2n1 [TCMDC-137850],-9.254
22,FC(F)(F)c1ccc(Nc2nnnc3ccccc23)cc1 [TCMDC-125603],38.58
23,CSc1c(CNCCCNc2cc(=O)c3ccccc3[nH]2)[nH]c2ccccc12 [TCMDC-140648],-17.76
24,O=C(NC1CCCCC1)N(Cc1ccc(-c2cccc(CNC3CCCC3)c2)cc1)C1CCN(Cc2ccccc2)CC1 [TCMDC-140638],83.36
25,CN1CCCN(Cc2ccc(-c3cccc(NC(=O)c4cccc(C#N)c4)c3)cc2)CC1 [TCMDC-132648],64.68

row,SMILES,% Inhibition [%]
1,O=C1C(c2ccccc2)=C(Nc2ccc(Cl)cc2)c2ccccc21 [TCMDC-125493],32.25
2,COc1cc(F)c2nccc([C@@H](O)CN3CCC(NCc4nc5c(F)cccc5[nH]4)CC3)c2c1 [TCMDC-140970],-8.506
3,c1cc(CN2CCN(c3ccncc3)CC2)cc(-c2cccc(-c3nc4ccccc4[nH]3)c2)c1 [TCMDC-132923],40.29
4,COCCNCc1ccc(-c2ccc3c(Nc4ccc(Cl)cc4F)ccnc3c2)o1 [TCMDC-138390],17.71
5,CC(C)Sc1nncc(-c2cnnc(SC(C)C)n2)n1 [TCMDC-123740],3.174
6,FC(F)(F)c1ccc2[nH]c(-c3cccc(-c4cccc(CNCc5cnn(-c6ccccc6)n5)c4)c3)nc2c1.O=C(O)C(F)(F)F [TCMDC-132966],-44.07
7,CC(C)(NCc1ccc(OC(F)(F)F)cc1)c1nc(-c2ccc(Cl)c(O)c2)c(-c2ccncc2)[nH]1 [TCMDC-140709],-27.3
8,Cc1[nH]c(C)c(-c2ccc(Sc3ccc(Cl)cc3)cc2)c(=O)c1Br [TCMDC-137404],66.05
9,Cn1cc(CCNc2ccnc(NCCc3coc4ccccc34)n2)c2ccccc21 [TCMDC-135121],46.44
10,O=C(NCCCCN1CCN(c2nsc3ccccc23)CC1)c1ccccc1C(=O)NCCCCN1CCN(c2nsc3ccccc23)CC1 [TCMDC-137241],54.48
11,CC(C)COc1ccc(Cl)cc1Cc1nc(-c2nc3ccc(CN4CCCCC4)cc3[nH]2)co1 [TCMDC-136811],-22.76
12,C[C@H](Cc1ccc(OCCCCCCOc2ccccc2)cc1)NC[C@@H](O)c1cc(Br)no1 [TCMDC-131567],65.38
13,CCNc1cc(C(=O)N[C@@H](Cc2ccccc2)[C@H](O)CNC(CC)c2cccc(Cl)c2)cc(N2CCCC2=O)c1 (stereo partly shown) [TCMDC-135264],64.68
14,O=C(c1cccs1)N(Cc1cccc(-c2ccc(CNCCc3ccccc3)cc2)c1)C1CCN(Cc2ccccc2)CC1 [TCMDC-140566],66.5
15,Cc1ccc(Nc2nccc(NCC(O)c3ccc(C(F)(F)F)cc3)n2)cc1 (stereo not drawn) [TCMDC-136593],10.35
16,CCCNCc1ccc(-c2ccc(CN(Cc3cnc(C)cn3)C(=O)CC#N)cc2)nc1 [TCMDC-141527],78.38
17,Cc1cc(N(C)C)nc(Nc2ccc(NC(=O)c3ccccc3Cl)cc2)n1 [TCMDC-124722],-1.9
18,Cc1ccccc1C1CCN(C2CCC(NC(=O)C3=Cc4ccccc4OC3)CC2)CC1 (stereo not shown) [TCMDC-133553],-49.51
19,COc1ccc2nc(C)cc(Nc3ccc(Oc4ccc5ccccc5c4)c(Cl)c3)c2c1 [TCMDC-124209],-14.35
20,CC(C)c1ccc(CN2CCC(CNC(=O)c3cc(-c4cccc(Cl)c4)cs3)C2)cc1 (stereo not shown) [TCMDC-134438],95.05
21,CNC(=O)c1ccccc1Nc1nc(Nc2ccc(CCN3CCN(C)CC3)cc2)ncc1Cl [TCMDC-133800],8.334
22,CCn1c(-c2nonc2N)nc2c(-c3cccc(NC(=O)Nc4cccc(Cl)c4)c3)ncc(OCCCN)c21 [TCMDC-136193],104.3
23,O=C(CCc1cccnc1)Nc1cccc(-c2ccc(-c3nc4cc(C(F)(F)F)ccc4[nH]3)s2)c1 [TCMDC-132147],0.1764
